# Assay results published in PubChem BioAssay AID1224921 (Broad Institute, 2016).
# About 350 (25%) of roughly 1,400 compounds were called active. Another 2% or so got no clear call; they are omitted. Only a sample is shown. Entries with a potency or affinity are not part of this list. Unmarked numbers belong to inactive results. How the calls were made is not given here.
# Test: C. difficile growth inhibition, confirmation, 4-point retest (AID 1224921);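 further: plate controls were DMSO wells for no effect and levofloxacin 16 µg/mL wells for full effect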
# Details: Clostridioides difficile clinical isolate growth, OD600, 24 h, stronger effect = lower value; at 30 µM unless noted
row,SMILES,max activity
1,C[C@@H]1CN([C@H](C)CO)S(=O)(=O)c2ccc(C#CC3CCCCC3)cc2O[C@@H]1CN(C)Cc1cccnc1,42.2%
2,CO[C@H]1CN(C)C(=O)c2ccc(NC(=O)c3ccc(F)cc3)cc2OC[C@H](C)N(C(=O)CN(C)C)C[C@@H]1C,-12.9%
3,COc1ccccc1C#Cc1ccc2c(c1)O[C@@H](CN(C)Cc1cccnc1)[C@H](C)CN([C@H](C)CO)S2(=O)=O,35.7%
4,O=C(C[C@H]1C[C@@H]2c3cc(NC(=O)Nc4ccc(C(F)(F)F)cc4)ccc3O[C@@H]2[C@H](CO)O1)NCc1ccc2c(c1)OCO2,9.19%
5,C[C@@H]1CN([C@@H](C)CO)S(=O)(=O)c2ccc(C#CCC3CCCC3)cc2O[C@H]1CN(C)C(=O)c1ccccn1,25.9%
6,CO[C@H]1CN(C)C(=O)c2ccc(NC(=O)C3CC3)cc2OC[C@@H](C)N(Cc2cccc(F)c2)C[C@H]1C,15.9%
7,CO[C@H]1CN(C)C(=O)c2ccc(NC(=O)c3ccc(F)cc3)cc2OC[C@@H](C)N(C(=O)CN(C)C)C[C@@H]1C,-6.76% [at 0.5 µM]
8,C[C@H]1CN([C@@H](C)CO)S(=O)(=O)c2ccc(C#CC3CC3)cc2O[C@@H]1CN(C)Cc1cccnc1,36.4%
9,COc1ccccc1C#Cc1ccc2c(c1)O[C@@H](CN(C)Cc1ccncc1)[C@H](C)CN([C@H](C)CO)S2(=O)=O,34.5%
10,CO[C@@H]1CN(C)C(=O)c2cc(NC(C)=O)ccc2OC[C@@H](C)N(CCc2ccccc2)C[C@@H]1C,18.4%
11,CO[C@@H]1CN(C)C(=O)c2ccc(NC(=O)c3nc4ccccc4s3)cc2OC[C@H](C)N(Cc2ccncc2)C[C@H]1C,21.3%
12,COc1ccc(NC(=O)Nc2ccc3c(c2)[C@H]2C[C@H](CC(=O)N4CCc5ccccc5C4)O[C@@H](CO)[C@H]2O3)cc1,-11.6% [at 0.5 µM]
13,CCCC(=O)Nc1ccc2c(c1)OC[C@@H](C)N(C(=O)Cc1cccnc1)C[C@@H](C)[C@H](OC)CN(C)C2=O,-13.6% [at 1.95 µM]
14,COCC(=O)N(C)C[C@@H]1Oc2cc(C#Cc3ccccc3)ccc2S(=O)(=O)N([C@@H](C)CO)C[C@@H]1C,7.66%
15,CO[C@@H]1CN(C)C(=O)c2ccc(NC(=O)c3nc4ccccc4s3)cc2OC[C@@H](C)N(Cc2cccnc2)C[C@@H]1C,29.5%
16,CO[C@H]1CN(C)C(=O)c2cc(NC(=O)c3ccccc3)ccc2OC[C@@H](C)N(C)C[C@H]1C,10.4%
17,COc1ccc(S(=O)(=O)N2C[C@@H](O)COC[C@H]3O[C@H](CC(=O)NCc4ccc(Cl)c(Cl)c4)CC[C@@H]32)cc1,33.9% [at 0.5 µM]
18,Cc1ccc(S(=O)(=O)N2C[C@H](O)COC[C@H]3O[C@H](CC(=O)NCc4ccc(Cl)c(Cl)c4)CC[C@@H]32)cc1,26.4% [at 8 µM]
19,Cc1ccc(S(=O)(=O)N2C[C@@H](O)COC[C@@H]3O[C@@H](CC(=O)NCC4CCCCC4)CC[C@H]32)cc1,22.7% [at 8 µM]
20,C[C@H](CO)N1C[C@H](C)[C@H](CN(C)Cc2cccnc2)Oc2cc(C#CC3CCCCC3)ccc2S1(=O)=O,30.4%
21,C[C@@H]1CN([C@@H](C)CO)C(=O)Cc2cc(N(C)C)ccc2O[C@@H]1CN(C)Cc1ccc(-c2ccccc2)cc1,57.8%
22,C[C@@H]1CN([C@H](C)CO)C(=O)c2cc(-c3ccccc3)cnc2O[C@@H]1CN(C)Cc1ccccn1,-13.1% [at 1.95 µM]
23,O=C(C[C@@H]1C[C@@H]2c3cc(NC(=O)Nc4ccc(C(F)(F)F)cc4)ccc3O[C@@H]2[C@H](CO)O1)NCc1ccc2c(c1)OCO2,9.21% [at 1.95 µM]
24,CC(C)NC(=O)N[C@H]1CC[C@H](CC(=O)NCCCN(C)C)O[C@H]1CO,-16.5% [at 1.95 µM]
25,C[C@@H]1CN([C@H](C)CO)C(=O)c2c(c3ccccc3n2C)-c2ccccc2CO[C@@H]1CN(C)S(=O)(=O)c1cccc(F)c1,42% [at 35 µM]
